Assay results as given in PubChem BioAssay (Tox21).
Results filed as inconclusive are left out. Calls of active or inactive are those of the source. Unless noted, calls follow the shape of the dose curve; as a rule, active = well fitted curve in the direction sought with a large enough effect in the repeat runs; inconclusive = weak or mixed curves; inactive = no such curve, though single readings can be large; an effect the other way counts as inactive or inconclusive.

How the values were obtained:
[1] = qHTS assay for small molecule agonists of the p53 signaling pathway (AID 651631; calls by dose curve; also: nearly all actives have a fitted effect of over 15% in size)
In short: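 Quantitative high-throughput format: 4,000 p53RE-bla HCT-116 cells/well, 5 h pre-incubation, 16 h compound exposure at 37 °C, 2 h room-temperature substrate step, fluorescence intensity measured.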

[2] = qHTS assay for small molecules that induce genotoxicity in human embryonic kidney cells expressing luciferase-tagged ATAD5 (AID 651632); also: nearly all actives have a fitted effect of over 15% in size
In short: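 DMSO vehicle served as the control. HEK293T reporter cells, 16 hr at 37C, then 30 min Amplite at room temperature; ATAD5 induction is measured as luciferase activity.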

[3] = qHTS assay for small molecule agonists of the p53 signaling pathway - cell viability (AID 651633; calls by dose curve;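 also: p53RE-bla HCT reporter cells with a stable beta-lactamase p53 reporter; series mostly up to about 83 µM; nearly all actives have a fitted effect of over 30% in size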)
In short: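 Viability counter-read: CellTiter-Glo luminescence (30 min, room temperature) in the same p53RE-bla plates. These plates had been exposed to compounds for 16 h at 37 C.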

[4] = qHTS assay for small molecules that induce genotoxicity in human embryonic kidney cells expressing luciferase-tagged ATAD5 - cell viability (AID 651634; calls by dose curve; also: nearly all actives have a fitted effect of over 25% in size)
In short: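 Here HEK293T cells with the ATAD5 luciferase reporter are incubated with test compounds for 15.5 hr, and cytotoxicity is then gauged by measuring protease activity in live cells using fluorescence.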

[5] = qHTS assay for small molecule disruptors of the mitochondrial membrane potential - cell viability (AID 720634; calls by dose curve;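 also: human HepG2 liver cancer cells; series mostly up to about 83 µM; nearly all actives have a fitted effect of over 20% in size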)
In short: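 Viability of HepG2 cells is scored from ATP content by luminescence; cells are exposed to compound for 1 hr at 37 C and 5% CO2, then dosed with m-MPI dye before the CellTiter-Glo reagent.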

[6] = qHTS assay to test for compound auto fluorescence at 590 nm (red) in HepG2 cells (AID 720674)
In short: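 We screened compounds on adherent HepG2 cells, incubating them for an hour at 37 C in 5% CO2 before reading emission at 590 nm under 540 nm excitation; values reflect equivalence to Rose Bengal sodium fluorescence.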

[7] = qHTS assay to test for compound auto fluorescence at 535 nm (green) in HepG2 cells (AID 720675)
[8] = qHTS assay to test for compound auto fluorescence at 460 nm (blue) in HEK293 cells (AID 720678)
In short: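 Auto fluorescence in the blue band was quantified as triamterene equivalency. HEK293 cells were seeded at 2,000/well, dosed after a 4-5 hr attachment, and kept overnight at 37C before the 405/460 nm reading.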

[9] = qHTS assay to test for compound auto fluorescence at 590 nm (red) in HEK293 cells (AID 720679)
In short: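 Autofluorescence equivalency to Rose Bengal sodium, 540/590nm, in HEK293 cells exposed overnight to 23 nL compound per well.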

[10] = qHTS assay to test for compound auto fluorescence at 535 nm (green) in HEK293 cells (AID 720680)
[11] = qHTS assay to test for compound auto fluorescence at 460 nm (blue) in HEK293 cell free culture (AID 720681)
In short: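 Blue fluorescence (Ex 405/Em 460 nm, triamterene-equivalent) was read immediately after pin transfer of compound or DMSO into medium (DMEM, 10% FBS) without cells.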

[12] = qHTS assay to test for compound auto fluorescence at 535 nm (green) in HEK293 cell free culture (AID 720682)
In short: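 Measurement is a direct plate read of green fluorescence (485 nm in, 535 nm out) after compound addition to serum-supplemented DMEM lacking cells, with fluorescein used to express intensities.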

[13] = qHTS assay to test for compound auto fluorescence at 590 nm (red) in HEK293 cell free culture (AID 720683)
In short: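 Red-channel autofluorescence of compounds in culture medium (DMEM, 10% FBS), no cells, measured at 540/590 nm. Rose Bengal sodium is the reference fluorophore for equivalence.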

[14] = qHTS assay to test for compound auto fluorescence at 590 nm (red) in HepG2 cell free culture (AID 720684)
In short: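 Cell-free; medium MEM + 10% FBS; compound or DMSO added by pintool; read Ex 540/Em 590 nm; Rose Bengal sodium as red reference fluorophore.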

[15] = qHTS assay to test for compound auto fluorescence at 460 nm (blue) in HepG2 cell free culture (AID 720685)
In short: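 Cell-free plates of MEM plus 10% FBS received 23 nL compound or DMSO vehicle; blue-channel (405/460 nm) intensity scored against triamterene as reference fluorophore.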

[16] = qHTS assay to test for compound auto fluorescence at 535 nm (green) in HepG2 cell free culture (AID 720686)
[17] = qHTS assay to test for compound auto fluorescence at 460 nm (blue) in HepG2 cells (AID 720687)
In short: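 Blue-channel autofluorescence (Ex/Em 405/460 nm, triamterene-equivalent) was measured after 1 hr compound exposure at 37 C, 5% CO2. Cells were HepG2, plated overnight at 37 C in MEM plus 10% FBS.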

[18] = molecular target: Glucocorticoid receptor (Homo sapiens) (UniProt P04150); test: qHTS assay to identify small molecule agonists of the glucocorticoid receptor (GR) signaling pathway (AID 720691; active = well fitted activation curve with a large enough effect in the signal ratio in the repeat runs, not every such curve was filed as active; the % refers to the signal ratio)
Glucocorticoid receptor (Homo sapiens), sequence (P04150 whole entry, looked up): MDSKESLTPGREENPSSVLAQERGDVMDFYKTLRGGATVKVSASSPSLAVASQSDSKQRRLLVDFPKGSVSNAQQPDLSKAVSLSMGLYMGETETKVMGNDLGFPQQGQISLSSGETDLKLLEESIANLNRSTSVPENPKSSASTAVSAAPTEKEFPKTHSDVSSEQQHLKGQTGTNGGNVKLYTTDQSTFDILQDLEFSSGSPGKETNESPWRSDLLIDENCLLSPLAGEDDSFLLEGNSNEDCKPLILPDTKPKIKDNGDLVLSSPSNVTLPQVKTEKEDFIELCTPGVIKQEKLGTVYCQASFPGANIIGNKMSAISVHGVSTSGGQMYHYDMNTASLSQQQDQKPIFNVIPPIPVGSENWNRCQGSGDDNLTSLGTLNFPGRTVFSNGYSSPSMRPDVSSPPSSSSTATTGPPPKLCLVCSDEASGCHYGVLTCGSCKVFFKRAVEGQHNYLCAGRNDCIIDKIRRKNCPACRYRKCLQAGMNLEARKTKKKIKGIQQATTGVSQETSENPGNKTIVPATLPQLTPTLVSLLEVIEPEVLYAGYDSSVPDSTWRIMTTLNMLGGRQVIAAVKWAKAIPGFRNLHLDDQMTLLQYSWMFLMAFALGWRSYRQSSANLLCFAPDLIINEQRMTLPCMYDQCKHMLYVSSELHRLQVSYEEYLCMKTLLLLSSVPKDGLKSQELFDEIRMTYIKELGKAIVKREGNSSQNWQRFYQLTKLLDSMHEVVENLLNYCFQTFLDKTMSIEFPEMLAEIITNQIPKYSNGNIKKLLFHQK
In short: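 Compounds in DMSO, alongside positive controls, were added to GR-bla HeLa reporter cells and incubated 18 h at 37 C; GRE-driven beta-lactamase was detected by fluorescence after 2 h with FRET substrate at room temperature.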

[19] = molecular target: Glucocorticoid receptor (Homo sapiens) (UniProt P04150); test: qHTS assay to identify small molecule antagonists of the glucocorticoid receptor (GR) signaling pathway (AID 720692; active = well fitted inhibition curve with a large enough effect in the signal ratio in the repeat runs, not every such curve was filed as active; the % refers to the signal ratio)
In short: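 In a 1536-well cell format, compounds were added 4 h after seeding GR-bla HeLa cells, together with dexamethasone at 5 nM final; reporter activity was measured by FRET-substrate fluorescence following 18 h at 37 C.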

[20] = qHTS assay for small molecule disruptors of the mitochondrial membrane potential (AID 720635)
In short: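 Mitochondrial membrane potential tracked with Mito-MPS dye, red aggregates (ex 540/em 590 nm) against green monomers (ex 490/em 535 nm). Compound treatment 1 hr at 37C, dye 30 min in HepG2.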
% is scaled to controls: 0 for no effect and ±100 for the full control effect.

CCNC(=O)C(C)OC(=O)Nc1ccccc1 (centres undefined)
inactive: Potency [1] | Potency [2] | outcome [3] | outcome [4] | outcome [5] | outcome [6] | outcome [7] | outcome [8] | outcome [9] | outcome [10] | outcome [11] | outcome [12] | outcome [13] | outcome [14] | outcome [15] | outcome [16] | outcome [17] | Potency [18] | outcome [19]

O=C(O)P(=O)(O)O
inactive: Potency [1] | Potency [2] | outcome [3] | outcome [4] | outcome [5] | outcome [6] | outcome [7] | outcome [8] | outcome [9] | outcome [10] | outcome [12] | outcome [13] | outcome [14] | outcome [15] | outcome [16] | outcome [17] | Potency [18]

C=CC(C)(CCC=C(C)C)OC(=O)C(C)C (centres undefined)
inactive: Potency [1] | Potency [2] | outcome [3] | outcome [4] | Potency [20] | outcome [6] | outcome [7] | outcome [8] | outcome [9] | outcome [10] | outcome [11] | outcome [12] | outcome [13] | outcome [14] | outcome [15] | outcome [16] | outcome [17] | Potency [18] | outcome [19]

O=S(=O)(O)c1ccc(Cl)cc1
inactive: Potency [1] | Potency [2] | outcome [3] | outcome [4] | outcome [5] | outcome [6] | outcome [7] | outcome [8] | outcome [9] | outcome [10] | outcome [11] | outcome [12] | outcome [13] | outcome [14] | outcome [15] | outcome [16] | outcome [17] | Potency [18] | outcome [19]

COC(C)(C)CC(C)=O
inactive: Potency [1] | Potency [2] | outcome [3] | outcome [4] | outcome [5] | outcome [6] | outcome [7] | outcome [8] | outcome [9] | outcome [10] | outcome [11] | outcome [12] | outcome [13] | outcome [14] | outcome [15] | outcome [16] | outcome [17] | Potency [18]

CC12CCCC=C1C(=O)OC2=O (centres undefined)
inactive: Potency [1] | Potency [2] | outcome [3] | outcome [4] | outcome [5] | outcome [6] | outcome [7] | outcome [8] | outcome [10] | outcome [11] | outcome [12] | outcome [13] | outcome [14] | outcome [15] | outcome [16] | outcome [17]

C[n+]1ccccc1/C=N/O
inactive: Potency [1] | Potency [2] | outcome [3] | outcome [4] | Potency [20] | fluorescence, relative to Rose Bengal [6] 0.247% [at 18.6 µM] | fluorescence, % of fluorescein control [7] -0.126% [at 18.6 µM] | fluorescence, % of triamterene [8] -0.0874% [at 18.6 µM] | fluorescence, % of fluorescent control [9] -1.07% [at 18.6 µM] | fluorescence, % of fluorescein [10] -0.0429% [at 18.6 µM] | fluorescence, % of fluorescent control [11] 0.0506% [at 18.6 µM] | activity change [12] -0.0149% [at 18.6 µM] | fluorescence, % of fluorescent control [13] -0.29% [at 18.6 µM] | fluorescence, % of Rose Bengal [14] -0.356% [at 18.6 µM] | fluorescence, % of fluorescent control [15] -0.0014% [at 18.6 µM] | fluorescence, % of fluorescein control [16] 0.0162% [at 18.6 µM] | fluorescence, % of fluorescent control [17] 0.0546% [at 18.6 µM] | Potency [18] | outcome [19]

Nc1ccc(C(=O)NCC(=O)O)cc1
inactive: Potency [1] | Potency [2] | outcome [3] | outcome [4] | outcome [5] | fluorescence, relative to Rose Bengal [6] 0.477% [at 18.6 µM] | fluorescence, % of fluorescein control [7] 0.0596% [at 18.6 µM] | fluorescence, % of triamterene [8] -0.0255% [at 18.6 µM] | fluorescence, % of fluorescein [10] -0.0255% [at 18.6 µM] | fluorescence, % of fluorescent control [11] 0.0205% [at 18.6 µM] | activity change [12] -0.0258% [at 18.6 µM] | fluorescence, % of fluorescent control [13] -0.0926% [at 18.6 µM] | fluorescence, % of Rose Bengal [14] -0.0233% [at 18.6 µM] | fluorescence, % of fluorescent control [15] -0.124% [at 18.6 µM] | fluorescence, % of fluorescein control [16] 0.0021% [at 18.6 µM] | fluorescence, % of fluorescent control [17] -0.0546% [at 18.6 µM] | Potency [18] | outcome [19]

CC(O)C(CO)C(C)O (centres undefined)
inactive: Potency [1] | Potency [2] | outcome [3] | outcome [4] | Potency [20] | outcome [6] | outcome [7] | outcome [8] | outcome [9] | outcome [10] | outcome [12] | outcome [13] | outcome [14] | outcome [15] | outcome [16] | outcome [17] | Potency [18] | outcome [19]

Cc1cc(C)c(C)c(C)c1
inactive: Potency [1] | Potency [2] | outcome [3] | outcome [4] | outcome [5] | outcome [6] | outcome [7] | outcome [8] | outcome [10] | outcome [11] | outcome [12] | outcome [13] | outcome [14] | outcome [15] | outcome [16] | outcome [17]

CC(C)OC(=O)C(C(=O)OC(C)C)=C1SC=CS1
inactive: Potency [1] | Potency [2] | outcome [3] | outcome [4] | outcome [6] | outcome [7] | outcome [8] | outcome [9] | outcome [10] | outcome [11] | outcome [12] | outcome [13] | outcome [14] | outcome [15] | outcome [16] | outcome [17] | Potency [18] | outcome [19]

CCCCCCCCCCCCCCCC/C=C/C1CC(=O)OC1=O (centres undefined)
inactive: Potency [1] | Potency [2] | outcome [3] | outcome [4] | outcome [5] | outcome [6] | outcome [7] | outcome [8] | outcome [9] | outcome [10] | outcome [11] | outcome [12] | outcome [13] | outcome [14] | outcome [15] | outcome [16] | outcome [17] | Potency [18]

CN(C)CCC[C@@]1(c2ccc(F)cc2)OCc2cc(C#N)ccc21
inactive: Potency [1] | Potency [2] | outcome [3] | outcome [4] | outcome [6] | outcome [7] | outcome [8] | outcome [10] | outcome [11] | outcome [12] | outcome [13] | outcome [14] | outcome [15] | outcome [16] | outcome [17] | Potency [18] | outcome [19]

CCCCCCCCCCCCCCCC(=O)OC
inactive: Potency [1] | Potency [2] | outcome [3] | outcome [4] | fluorescence, relative to Rose Bengal [6] 0.0004% [at 18.6 µM] | fluorescence, % of fluorescein control [7] -0.0233% [at 18.6 µM] | fluorescence, % of triamterene [8] 0.179% [at 18.6 µM] | fluorescence, % of fluorescent control [9] -0.225% [at 18.6 µM] | fluorescence, % of fluorescein [10] -0.0119% [at 18.6 µM] | activity change [12] -0.0305% [at 18.6 µM] | fluorescence, % of fluorescent control [13] -0.033% [at 18.6 µM] | fluorescence, % of Rose Bengal [14] 0.0231% [at 18.6 µM] | fluorescence, % of fluorescent control [15] -0.0427% [at 18.6 µM] | fluorescence, % of fluorescein control [16] -0.0231% [at 18.6 µM] | fluorescence, % of fluorescent control [17] 0.0931% [at 18.6 µM] | Potency [18] | outcome [19]
